Measured values taken from the supplement of paper PMC12636033.
± gives the standard deviation of the averaged measurements. In all, about 33,000 sequences were measured (“E-score (rank enrichment, -0.5 to 0.5)”: median about -0.0043, highest 2% from about 0.24 on). Shown is part of a subset that was picked to be rich in the highest values.

System: 2Sp-muMax20 (muMax20 with two 2,6-bis(methyl)pyridine Cys staples)
Experiment: PBM 8-mer E-score (E-score (rank enrichment, -0.5 to 0.5)); higher = stronger preferential binding
Experimental: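 Protein binding microarray (universal PBM chip covering all 10-mers in fixed probe flanks) with chemically synthesized human Max(13-93) bHLH-LZ analogs (not full-length Max) bearing noncanonical residues (hArg, Tha, Aib, Nle at 65) and aromatic Cys staples. Read-out per 8-mer (and its reverse complement): E-score (rank-based enrichment, -0.5 to 0.5) and Z-score of median probe intensity.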

| Sequence | PBM 8-mer E-score |
| --- | --- |
| ATACTAGA | 0.26 ± 0.055 |
| ACTATACA | 0.236 ± 0.052 |
| AATGCTGT | -0.0251 ± 0.073 |
| TCGCCCCA | 0.246 ± 0.013 |
| CCGCGCGA | -0.0339 ± 0.029 |
| CATATTTA | 0.228 ± 0.01 |
| AAATGTAC | 0.296 ± 0.052 |
| GCGCAAAC | 0.11 ± 0.026 |
| ATATTAGC | 0.166 ± 0.0073 |
| AACCTACT | -0.0133 ± 0.062 |
| CATGCATA | 0.207 ± 0.0092 |
| GCTTAGCA | 0.039 ± 0.11 |
| AATTATGC | 0.202 ± 0.025 |
| AACAGATA | -0.0996 ± 0.022 |
| AACTATAA | 0.199 ± 0.015 |
| GCTTTGCA | -0.0268 ± 0.02 |
| CATATTAA | 0.247 ± 0.019 |
| GCCTGCAA | -0.0187 ± 0.071 |
| CCACGCGG | 0.448 ± 0.016 |
| ACTACACG | 0.134 ± 0.1 |
| ACACGCGA | 0.211 ± 0.037 |
| ACACGTGT | 0.421 ± 0.015 |
| ACCCGCCG | 0.131 ± 0.01 |
| ATCCCCAC | 0.247 ± 0.038 |
| ACCCTCCA | 0.168 ± 0.0021 |

| Sequence | PBM 8-mer E-score |
| --- | --- |
| CCCTAAAG | 0.134 ± 0.057 |
| AGGGTGGA | -0.0107 ± 0.009 |
| CCGAAACG | -0.122 ± 0.032 |
| ACCATGTG | 0.262 ± 0.03 |
| ATAATTAG | 0.289 ± 0.006 |
| CGTTATGC | 0.177 ± 0.027 |
| ACGGGTGA | -0.227 ± 0.052 |
| AATATAAT | 0.22 ± 0.015 |
| GTATAAAA | 0.278 ± 0.035 |
| AACCCCGA | 0.0376 ± 0.019 |
| GGCAACAC | 0.0268 ± 0.038 |
| TGACCTCA | -0.183 ± 0.016 |
| CTTCGGAA | -0.0272 ± 0.017 |
| GCATGCGA | 0.3 ± 0.012 |
| AATATAGT | 0.152 ± 0.037 |
| GCAAAGCA | 0.155 ± 0.058 |
| ATATAACC | 0.134 ± 0.069 |
| AAATGGCA | 0.155 ± 0.028 |
| AGACGTGA | 0.0537 ± 0.03 |
| AACTACAC | 0.257 ± 0.011 |
| AAACTTGA | 0.17 ± 0.089 |
| AATTACCA | 0.171 ± 0.012 |
| CTGGCGGC | -0.155 ± 0.055 |
| CTACATAA | 0.122 ± 0.021 |
| GCACAATA | -0.00579 ± 0.025 |

| Sequence | PBM 8-mer E-score |
| --- | --- |
| TACATGTA | 0.265 ± 0.051 |
| AATGTTGA | -0.0129 ± 0.047 |
| CCCATTCC | -0.0919 ± 0.059 |
| GACGTGGC | 0.0114 ± 0.026 |
| CTACTAGA | 0.05 ± 0.076 |
| ACGCGCGG | 0.156 ± 0.098 |
| TAACTATA | 0.255 ± 0.07 |
| GCCTTCTA | 0.0133 ± 0.025 |
| CCATGTAG | 0.148 ± 0.0044 |
| ACGGGACC | -0.245 ± 0.039 |
| GATAATAA | 0.161 ± 0.11 |
| ACGAACTC | -0.159 ± 0.021 |
| AATACTTA | 0.05682 ± 0.00026 |
| CATTGTCA | -0.0464 ± 0.016 |
| CTTGCGCC | -0.148 ± 0.036 |
| CGTGAAAA | 0.109 ± 0.014 |
| ATGGGGGA | -0.0138 ± 0.082 |
| AAAGGCCG | 0.281 |
| CAACTAGC | 0.0239 ± 0.018 |
| TAGGATCA | -0.0923 ± 0.052 |
| AACTACAG | -0.122 ± 0.011 |
| GATCAACA | -0.111 ± 0.05 |
| ACTAAATA | 0.249 ± 0.018 |
| ACACAATG | 0.122 ± 0.025 |
| ATAAGGTC | 0.238 ± 0.051 |

| Sequence | PBM 8-mer E-score |
| --- | --- |
| ATTAACAA | 0.161 ± 0.042 |
| ATCCTGTG | -0.0686 ± 0.032 |
| ACACAAAG | 0.206 ± 0.045 |
| GATCACAC | 0.153 ± 0.019 |
| GTAATTAA | 0.123 ± 0.033 |
| CAACCCCC | -0.196 ± 0.022 |
| GTGCGTTA | 0.00978 ± 0.021 |
| GTAGTATA | 0.236 ± 0.045 |
| ACCAGCGA | -0.0875 ± 0.13 |
| GATACAAA | 0.084 ± 0.0085 |
| GCATGCGC | 0.164 ± 0.06 |
| CTCCCCCA | -0.103 ± 0.12 |
| CATGGGCC | -0.227 ± 0.033 |
| ATCATGTC | 0.25 ± 0.02 |
| CCAAGGTA | -0.122 ± 0.08 |
| GCCCGCCC | 0.16 ± 0.039 |
| CCGATAAG | -0.181 ± 0.034 |
| GACCCATC | -0.0849 ± 0.083 |
| TATCGATA | 0.28 ± 0.0074 |
| CGGCTCAG | -0.245 ± 0.011 |
| AGTCTAAA | -0.14 ± 0.013 |
| GCTTTTCA | 0.0545 ± 0.063 |
| AGATCTTG | 0.152 ± 0.051 |
| GTGTGATA | 0.15 ± 0.061 |
| CCACAACA | -0.0195 ± 0.008 |

| Sequence | PBM 8-mer E-score |
| --- | --- |
| ACGTCCAT | -0.0323 ± 0.032 |
| TCACCACA | 0.209 ± 0.055 |
| TTGCGCAA | 0.344 ± 0.0038 |
| GTATTAGA | 0.182 ± 0.073 |
| GACGTGAC | 0.0337 ± 0.019 |
| CTCGCGAC | 0.0452 ± 0.004 |
| CACCCTCG | 0.07079 ± 0.00033 |
| ATTACTGA | 0.103 ± 0.074 |
| TCATGCAA | 0.219 ± 0.014 |
| ATGTTTAC | 0.243 ± 0.073 |
| ACCGTGGC | -0.207 ± 0.036 |
| ACATGTCC | 0.151 ± 0.033 |
| CAAAACTA | 0.103 ± 0.013 |
| CACGATCG | -0.0926 ± 0.084 |
| AGCTAGAC | -0.14 ± 0.029 |
| CAGCGGCC | -0.156 ± 0.048 |
| CTCGCCGC | -0.0225 ± 0.15 |
| GAGCATGC | 0.233 ± 0.065 |
| CTCAAACA | -0.00491 ± 0.013 |
| CTGCCCGC | -0.0236 ± 0.011 |
| CACATGTG | 0.4178 ± 0.00081 |
| GATCCGAC | -0.198 ± 0.026 |
| CCGCACCG | -0.232 ± 0.037 |
| GTCCACCA | -0.0165 ± 0.0032 |
| CATTCACG | 0.0213 ± 0.074 |

| Sequence | PBM 8-mer E-score |
| --- | --- |
| ATGACAAC | 0.0122 ± 0.037 |
| GCGCGCGC | 0.361 ± 0.053 |
| AACGTCTG | -0.086 ± 0.17 |
| GTTCTTTA | 0.000435 ± 0.15 |
| CCCATGCG | 0.0929 ± 0.051 |
| GACTAACA | 0.0143 ± 0.0082 |
| AGTAACAG | 0.09 ± 0.031 |
| CTATATCA | 0.24 ± 0.0079 |
| ACGTGCCT | 0.257 ± 0.045 |
| CAATATGA | 0.189 ± 0.055 |
| AGCACGCA | 0.00395 ± 0.075 |
| ATATTATC | 0.0885 ± 0.023 |
| ATTCATTG | 0.161 ± 0.087 |
| CATAATTA | 0.253 ± 0.034 |
| ATTAATAG | 0.197 ± 0.079 |
| ACATGTAG | 0.241 ± 0.051 |
| AGATATGG | 0.168 ± 0.027 |
| AGCTCAGA | -0.181 ± 0.0029 |
| CGTGACTA | 0.0126 ± 0.018 |
| GTGCATCA | 0.0111 ± 0.045 |
| CTAAGTTA | 0.0843 ± 0.017 |
| ACAAGTCG | 0.0191 ± 0.009 |
| AAGCGCTC | 0.0083 ± 0.034 |
| ATTTGAAG | 0.0351 ± 0.054 |
| GATCTTCC | -0.219 ± 0.038 |

| Sequence | PBM 8-mer E-score |
| --- | --- |
| GCCAGTAA | -0.116 ± 0.011 |
| TACTACTA | 0.247 ± 0.058 |
| GCCCCATA | 0.29 ± 0.019 |
| AAAATAAA | 0.103 ± 0.018 |
| ACGTGCCC | 0.1949 ± 0.0017 |
| CCTCCCCC | -0.0661 ± 0.021 |
| AACGCGCG | 0.263 ± 0.023 |
| AGGACAAT | 0.0666 ± 0.068 |
| CATAGTGA | 0.0514 ± 0.05 |
| CTCTTCCC | -0.062 ± 0.011 |
| CCCGCCCA | 0.396 ± 0.012 |
| ACGTTATC | 0.034 ± 0.046 |
| AGTAATAG | 0.254 ± 0.02 |
| ACATAGCG | 0.00456 ± 0.11 |
| ATGATAGC | 0.278 ± 0.023 |
| GCAAGCAC | -0.00775 ± 0.028 |
| CGGTGAAC | 0.0144 ± 0.098 |
| GTAACATA | 0.177 ± 0.016 |
| ACAAGGGG | 0.0199 ± 0.047 |
| AAGCCATT | -0.0452 ± 0.016 |
| ACGGAGTC | -0.0911 ± 0.056 |
| CTGTAAAA | 0.102 ± 0.0073 |
